VLA-4 agonist: enhancers of LDV-FITC binding to VLA-4 integrin, primary screen, Jurkat cells, flow cytometry; Integrin alpha-4 (Homo sapiens), P13612; AID 528, 2006; 24,000 tested, under 10 active; activation, % at 10 µM (by protocol);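 active = fluorescent ligand binding to cells raised by more than 40% of the manganese-induced maximum; inconclusive = compound's own fluorescence above 85% of the ligand control signal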
FPRL1 ligand: human FPRL1 ligands by binding competition, primary screen, cell-based, FPR counter-screen, flow cytometry | N-formyl peptide receptor 2 (Homo sapiens), P25090 | FPRL1-expressing cells, fluorescent ligand binding inhibition | inhibition, % (concentration not given with the values) | 24,000 compounds, 0.3% hits
VLA-4 antagonist: inhibitors of LDV-FITC binding to Mn2+-activated VLA-4, primary screen, Jurkat cells; AID 529, 2006; inhibition, % at 10 µM (by protocol); 24,000 compounds, 0.2% hits; LDV-FITC binding with Mn2+, flow cytometry; 100% = Mn2+-driven binding gain fully reversed;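 active = inhibition above 50%; inconclusive = compound itself fluorescent, judged against control cell fluorescence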
Autofluor Jurkat: compound autofluorescence on Jurkat cells, primary screen, artefact control for VLA-4 allosteric ligand project, cell-based, flow cytometry; hits give high values; 1 = vehicle-only cell background; fluorescence ratio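 (tested at 10 µM compound in the well)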; 24,000 compounds, 0.61% hits; AID 576, 2007;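 active = fluorescence ratio above 2.44, which is 1 plus 3 SD of all ratios; inconclusive = signal too bright to measure linearly, ratio around 10 or more; inactive = fluorescence ratio below 2.44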;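 also: green fluorescence of cells measured with 488 nm excitation and 530 nm emission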
FPR ligand: human FPR ligands by binding competition, primary screen, cell-based, FPRL1 counter-screen, flow cytometry; AID 440, 2006; 24,000 compounds, 0.74% hits; fMet-Leu-Phe receptor (Homo sapiens), P21462; FPR-expressing cells, fluorescent ligand binding; inhibition, % (concentration not given with the values)
Each line names hits and unclear results; the compound was inactive in the other large screens. Rows were chosen to be rich in hits. Some 1.4% of all compounds tested hit in one or more screens of this group. Rule as the data show it, unless noted: active = inhibition above about 30%; inconclusive = no clear call, values can overlap the other calls; inactive = below that.

COc1ccc(-c2cn3c(C)c(C(=O)Nc4cccc(C)n4)sc3n2)cc1	VLA-4 agonist inconclusive, VLA-4 antagonist inconclusive
CC1=C(C(=O)N2CCCCC2)C(c2cccs2)C2=C(CCCC2=O)N1 (stereo not given)	none
CCN1C=C(Cc2cccs2)C2=C(C1)C(c1cccs1)C(C#N)=C(N)O2 (stereo not given)	VLA-4 agonist inconclusive, VLA-4 antagonist inconclusive, Autofluor Jurkat 3.1
COc1ccccc1-n1c(CNC(=O)COc2ccccc2)n[nH]c1=S	none
N#Cc1c(-c2ccco2)cc(C2CC2)nc1SCC(=O)c1ccccc1	VLA-4 agonist inconclusive, VLA-4 antagonist inconclusive, Autofluor Jurkat 2.5
O=C(COc1ccc(S(=O)(=O)NC2CCCCC2)cc1)Nc1ccc2c(c1)OCCO2	none
COc1cccc(N2C(=O)C3ON(c4ccccc4)C(c4cccs4)C3C2=O)c1 (stereo not given)	VLA-4 agonist inconclusive, VLA-4 antagonist inconclusive, FPR ligand 39.0
COc1ccc(C2C(C(=O)c3ccco3)=C(O)C(=O)N2Cc2cccnc2)cc1OC (stereo not given)	FPR ligand 38 (no result: VLA-4 agonist, VLA-4 antagonist, Autofluor Jurkat)
COc1cccc2cc(C(=O)C3=C(O)C(=O)N(Cc4ccco4)C3c3cccnc3)oc12 (stereo not given)	FPR ligand 34 (no result: VLA-4 agonist, VLA-4 antagonist, Autofluor Jurkat)
COc1cccc2c1C(=O)c1c(O)c3c(c(O)c1C2=O)C[C@@](O)(C(C)=O)C[C@@H]3O[C@H]1C[C@H](N)[C@H](O)[C@H](C)O1	VLA-4 agonist inconclusive, FPRL1 ligand 32, VLA-4 antagonist inconclusive, Autofluor Jurkat inconclusive
C=CCOc1ccc(/C(O)=C2/C(=O)C(=O)N(CCN3CCOCC3)C2c2ccc(C)cc2)cc1 (stereo not given)	none (no result: VLA-4 agonist, VLA-4 antagonist, Autofluor Jurkat)
COc1ccc(NC(=O)CSc2ccccn2)cc1OC	none
Cc1ccc(S(=O)(=O)Nc2nc3ccccc3nc2NCc2ccco2)cc1	VLA-4 agonist inconclusive, VLA-4 antagonist inconclusive, Autofluor Jurkat 4.8
O=C(NCc1ccco1)c1ccc2nc3sc4c(c3c(=O)n2c1)CCCC4	VLA-4 agonist inconclusive, VLA-4 antagonist inconclusive
COc1ccc(-c2nc(C(N)=O)c3[nH]c(=O)n(-c4cccc(Cl)c4)c3n2)cc1OC	VLA-4 agonist inconclusive, VLA-4 antagonist inconclusive, Autofluor Jurkat 4.55
O=S(=O)(c1ccc2oc(-c3ccncc3)nc2c1)c1ccc2oc(-c3ccncc3)nc2c1	none
CSc1nc(N)nc(SCC(=O)c2ccccc2)c1C#N	none
COc1ccc(C2C(C(=O)c3ccco3)=C(O)C(=O)N2CCOCCO)cc1OC (stereo not given)	none (no result: VLA-4 agonist, VLA-4 antagonist, Autofluor Jurkat)
CSc1ccccc1NS(=O)(=O)c1ccccc1	FPR ligand 30.9
CC(C)CN(CC(C)C)C(=O)CS(=O)(=O)Cc1ccccc1	FPR ligand 62.6
CCOC(=O)CSc1nnc(CNC(=O)c2cc(OCC)c(OCC)c(OCC)c2)n1C	FPRL1 ligand 51
CCNc1c2c3c(cccc3n(C)c1=O)C(=O)c1ccccc1-2	VLA-4 agonist inconclusive, FPRL1 ligand inconclusive, VLA-4 antagonist inconclusive, Autofluor Jurkat 9.82, FPR ligand inconclusive
Cc1cccc(NC(=O)c2sc3nc(-c4ccccc4)cn3c2C)n1	VLA-4 agonist inconclusive, VLA-4 antagonist inconclusive, Autofluor Jurkat 3.4
CCCCN(CC)CCNC(=O)c1cc2c(C)nc3ccccc3c2o1	none
CCOc1cc(C(=O)NCc2nnc(SCC(=O)OC)n2C)cc(OCC)c1OCC	FPRL1 ligand 75
O=C(NCCCN1CCCC1)c1cccc(N2CCCC2=O)c1	none
O=c1[nH]c(Nc2ccccc2)cc2ccccc12	VLA-4 agonist inconclusive, VLA-4 antagonist inconclusive, Autofluor Jurkat 2.86
COc1ccc(S(=O)(=O)NC(C)C(=O)Nc2cccc(C(C)=O)c2)cc1 (stereo not given)	FPRL1 ligand 47.0
CCOC(=O)CSc1nnc(CNC(=O)c2cc(OC)c(OC)c(OC)c2)n1C	none

Screening data (PubChem)
